Compound activity (PubChem)
AMA1-RON2 inh = disrupts binding of P. falciparum AMA1 to RON2; hit rate 0.2% among 360,000; Potency, µM (top dose mostly 58.2 µM), without a hit: top-dose activity change, negative = inhibition, hits mostly inhibitors; AlphaScreen AMA1-biotinylated RON2 peptide binding;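 note: 0% = vehicle wells and -100% = peptide control; nearly all actives have a fitted effect of over 45% in size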
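AMA1 (3D7) with his tag at 25 nM final met compounds first, then biotinylated RON2 peptide at 25 nM; detection used donor plus acceptor beads, 10 µg/mL apiece, read by AlphaScreen after 30 min at room temperature.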
Sm TGR block = inhibitors of Schistosoma mansoni thioredoxin glutathione reductase | hit rate 3% among 360,000 | AID 485364 | Q962Y6 | purified TGR, DTNB reduction, TNB absorbance 405 nm | Potency, µM (doses to about 114 µM), for inactives: at the top dose activity change, negative = inhibition, most hits filed as inhibitors; note: % is set by controls: 0 for no effect and ±100 for the full control effect; nearly all actives have a fitted effect of over 60% in size
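Kinetic colorimetric format: TGR-catalysed, NADPH-driven DTNB reduction monitored via TNB absorbance. Enzyme dispensed at 20 nM; compound exposure 15 min at room temperature before reaction start.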
Pf growth 96h = inhibits malaria parasite growth, 96 h; P. falciparum luciferase reporter growth, 96 h; Potency, µM (titrated, usually from 28.7 µM), for inactives: at the highest dose activity change, negative = inhibition, usual class: inhibitors; hit rate 6.9% among 320,000; AID 504834; note: % is set by controls: 0 for no effect and ±100 for the full control effect
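Compounds incubated with erythrocytes infected by luciferase-expressing P. falciparum (2% hematocrit, 0.05% parasitemia final) for 96 hours, 37 C in 5% CO2. Growth inhibition scored as decreased luciferase luminescence.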
Pf growth 48h = inhibits P. falciparum growth in the first generation, 48 h | hit rate 5.9% among 310,000 | Potency, µM (titrated, usually from 28.7 µM), inactives show at the highest dose activity change, negative = inhibition, most hits filed as inhibitors | P. falciparum luciferase growth in erythrocytes, 48 h; note: % is set by controls: 0 for no effect and ±100 for the full control effect
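Firefly luciferase activity from engineered P. falciparum reports growth; inhibitors lower the luminescent signal. Cultures contained 2% hematocrit erythrocytes at 0.1% final parasitemia.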
NS1 inh = influenza NS1 inhibition; Potency, µM (doses to about 46.1 µM), inactives show at the top dose activity, positive = more growth; hit rate 0.4% among 270,000; calls by dose curve; note: actives are rising curves; nearly all actives have a fitted effect of over 50% in size
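Recovery from NS1-induced slow growth read by OD600 in budding yeast switched to galactose assay medium (pH 6.0, -URA) at 1:100 dilution. Compound 23 nl per well; the matching strain lacking NS1 serves as control.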
Numbers without * were called inactive; ? = inconclusive; / = no result given; [ ] = remark or other dose. This is a sample that favours compounds with a hit; in the whole collection about 11% have one here. Unless noted, calls come from the whole dose curve; as a rule, active = well fitted curve in the direction sought with a large enough effect; inconclusive = small, poorly fitted or top-dose-only effect, or another doubt; inactive = no such curve, though single readings can be large; an effect the other way counts as inactive or inconclusive. Potency is the fitted concentration of half-maximal effect.

SMILES	AMA1-RON2 inh	Sm TGR block	Pf growth 96h	Pf growth 48h	NS1 inh
O=C(CN1CCN(c2ccc(O)cc2)CC1)Nc1ccc(S(=O)(=O)N2CCCC2)cc1	13%	/	/	/	/
CCC(=O)N1c2ccccc2C(C)(c2ccccc2)CC1(C)C (stereo not given)	/	2%	/	/	/
Oc1ccc(C=NN=C2c3ccccc3-c3ccccc32)c(O)c1	-24%	/	/	/	/
O=C(Cn1ncn2c(cc3sccc32)c1=O)NCCc1ccccc1	/	1%	/	/	/
CC(=O)c1c(C)[nH]c(C(=O)CSc2nnc(C3CCCCC3)n2N)c1C	4%	1%	/	2.1µM*	5%
CN(Cc1ccccc1)C(=O)COC(=O)c1cc(S(=O)(=O)N(C)C)ccc1N1CCCC1	-13%	16%	12µM*	9.3µM*	/
COc1cc(C(C)=O)ccc1OCC(=O)Nc1ccccc1N1CCCC1	-26%	-9%	10µM*	-23%	-40%
O=C(Cn1ncn2c(cc3ccccc32)c1=O)NCc1ccco1	4%	32µM*	?	-3%	3%
CCSC(=Nc1ccccc1)N1CCOCC1	-5%	/	/	/	/
O=[N+]([O-])c1ccccc1S(=O)NCc1c(Cl)cccc1Cl (stereo not given)	-4%	/	/	/	/
OCC1(CC2CCCCO2)CCN(C/C=C/c2ccccc2)CC1 (stereo not given)	4%	1%	-15%	5.2µM*	6%
Oc1ccc(NCc2ccccc2OCc2ccccc2F)cc1	?	20µM*	?	10µM*	-50%
CS(=O)(=O)N(CC(=O)N1CCCC1)Cc1ccc(F)cc1	-4%	40µM*	?	42%	4%
CCN1C(=O)NC2C1N(S(C)(=O)=O)CCN2S(C)(=O)=O (stereo not given)	5%	7%	23%	6%	2%
O=C(COC(=O)c1cccc(OC(F)F)c1)NC1CCCC1	1%	0%	41%	22%	2%
COc1ccc2c(c1)NC(c1cc(Cl)cc(Cl)c1O)c1cccn1-2 (stereo not given)	?	-23%	?	8%	3%
OC(CN1CCCCC1)Cn1c2ccc(Cl)cc2c2cc(Cl)ccc21 (stereo not given)	-22%	0%	?	1.9µM*	-8%
CCCN1C(=O)c2[nH]nc(-c3cc(Cl)c(C)cc3O)c2C1c1ccc(O)c(OC)c1 (stereo not given)	92%	7%	10µM*	?	10%
C=CC1=C(C(=O)O)N2C(=O)[C@@H](NC(=O)/C(=N\OCC(=O)O)c3csc(N)n3)[C@@H]2SC1	/	/	-8%[12.8 µM]	-12%[12.8 µM]	/
CC1CCN(C(=O)C2CCC(CNS(=O)(=O)c3cccc4cccnc34)CC2)CC1 (stereo not given)	/	2%	9.3µM*	/	-1%
O=C(c1cccs1)N1CCC(Cc2ccccc2)CC1	7%	4%	-23%	8.3µM*	-17%
Cc1oc(-c2cccs2)nc1CS(=O)CC(=O)NCCCOC(C)C (stereo not given)	14%	14µM*	2%	6%	7%
O=C1c2ccccc2NC(c2ccc(-c3cccc(F)c3)o2)N1O (stereo not given)	/	?	129%	89%	/
Cc1nc2ccccn2c1C(=O)N/N=C/c1ccc([N+](=O)[O-])o1	?	14µM*	2.1µM*	?	/
CC(Sc1nnc2c(n1)[nH]c1ccccc12)C(=O)N(C)C1CCCCC1 (stereo not given)	-4%	1%	?	?	-13%
SMILES	AMA1-RON2 inh	Sm TGR block	Pf growth 96h	Pf growth 48h	NS1 inh
O=C(N/N=C/C(Br)=C\c1ccccc1)c1cccs1	-6%	-18%	3.7µM*	?	-47%
CCOc1ccc2[nH]c3c(N4CCN(C(=O)c5ccco5)CC4)ncnc3c2c1	-4%	-1%	12µM*	?	-8%
S=c1nc(-c2csc3c2CCCC3)[nH][nH]1	85%	35µM*	54%	0%	4%
O=C(NCCC1CCCCN1S(=O)(=O)c1ccc(F)cc1)C(=O)NCCN1CCOCC1 (stereo not given)	8%	-18%	?	17%	/
CCOC(=O)C1CCCN(C(=O)c2cc3c(=O)n4cccc(C)c4nc3n2C)C1 (stereo not given)	/	/	/	/	-5%
COCCn1c(SCC(=O)N2CCCc3ccccc32)nnc1-c1ccco1	-1%	?	?	-2%	-3%
Nc1c2c(=O)[nH]c(O)cc2nn1-c1ccccc1	-8%	/	/	/	/
O=S(=O)(c1ccc2nc(Nc3ccccc3)ccc2c1)N1CCCCC1	2%	-16%	?	10µM*	-15%
COc1nc(OC/C(N)=N/O)nc(N2CCOCC2)n1	-3%	6%	166%	-7%	1%
CCn1c2ccccc2c2cc(NC(=O)C(C)OC(=O)c3ccc(NC(=O)CC#N)cc3)ccc21 (stereo not given)	14%	-9%	?	12µM*	/
Cc1ccc(-c2nc(CS(=O)CC(=O)NCCCc3ccccc3)c(C)o2)cc1 (stereo not given)	-1%	35µM*	?	2%	12%
CCOc1ccc(CCNC(=O)COC(=O)c2nn(C)c(=O)c3ccccc23)cc1OCC	-1%	-1%	41%	2.9µM*	/
Cc1ccc(F)cc1C(=O)N1CCCCC1c1cc(C(=O)NCc2ccccc2)no1 (stereo not given)	-7%	/	/	/	/
N#C/C(=C/c1ccc(N2CCCCC2)o1)C(=O)Nc1ccc(Cl)cc1	-5%	?	64%	87%	-5%
CCc1ccc(N(CC(=O)Nc2ccc(NC(C)=O)cc2)S(=O)(=O)c2ccccc2)cc1	15%	3%	?	13µM*	?
Cc1noc(-c2ccccc2OCC(=O)Nc2cccc([N+](=O)[O-])c2)n1	/	6%	/	/	/
CC(=O)Nc1ccc(C(=O)CCl)cc1	-1%	13µM*	42%	38%	/
